High-throughput results: PubChem, several laboratories
An excerpt weighted towards active compounds, which were near 2.6% of everything screened.
EWS-Fli inh: blocks EWS/Fli oncoprotein-driven transcription. A673 NR0B1-luciferase reporter, viability-normalised. inhibition, % at 12.6 µM. 350,000 tested, 0.67% active. AID 651661;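 active = mean inhibition of at least 50% after viability correction, with every replicate also passing that limit; inconclusive = mean reaches 50% but only one of two replicates passes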;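 also: firefly luciferase signal divided by Alamar Blue viability fluorescence both relative to DMSO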
LMP1 NFkB inh: Epstein-Barr LMP1 NF-kappaB reporter inhibition; LMP1-induced NF-kappaB luciferase reporter cells, luminescence; inhibition, % at 12.5 µM; 350,000 tested, 0.69% active; AID 504558; in the data active = inhibition above about 41%; inconclusive = no clear call, values can overlap the other calls;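 also: 0% = neutral control wells and 100% = reference inhibitor control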
LGR2 inh: inhibitors of bursicon-induced Drosophila LGR2 receptor cAMP signaling; HEK293 LGR2, CRE-luciferase, bursicon-stimulated, 4 h; inhibition, % at 9.99 µM; 380,000 tested, 0.35% active; AID 720647;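 active = drop in luminescence signal, shown as inhibition above about 50% in the replicate tests, limit read from the data, passing the limit was not always enough; inconclusive = probably only some replicates passing the limit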;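 also: agonist challenge used bursicon conditioned medium at about half maximal strength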
TWEAK-Fn14 inh: TWEAK-Fn14 signaling inhibition; TWEAK-stimulated Fn14 reporter cells, luciferase luminescence, 8 h; inhibition, % at 10 µM; 360,000 tested, 2% active; in the data active = inhibition above about 50%
TROY signal inh: inhibitors of TROY-dependent NF-kB signaling; AID 1347056; inhibition, % at 10 µM; Q293 LMP1-TROYcd NF-kB luciferase reporter, 4 h; 360,000 tested, 0.98% active;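 active = compounds whose plate-normalised and pattern-corrected inhibition of the luciferase reporter signal at the single screening dose is 50% or more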
* = called active by the depositor; ? = inconclusive; . = not tested or not shown; ! = not active in a repeat.

SMILES | EWS-Fli inh | LMP1 NFkB inh | LGR2 inh | TWEAK-Fn14 inh | TROY signal inh
COc1ccc(S(=O)(=O)N(C)C[C@H]2OCCCC[C@H](C)Oc3ccc(NS(C)(=O)=O)cc3C(=O)N([C@H](C)CO)C[C@H]2C)cc1 | -10.9 | . | -5.7 | . | .
O=S(=O)(N[C@@H]1CC[C@H](CCn2cc(C3CC3)nn2)O[C@H]1CO)c1ccc(F)cc1 | 2.4 | . | 12.3 | . | .
CSc1ccc(S(=O)(=O)N2CCC(C(=O)NCCCn3ccnc3)CC2)cc1 | . | -3.5 | -2.1 | 83.4* | -10.5
COc1cc(/C=C2/CC/C(=C/c3ccc(O)c(OC)c3)C2=O)ccc1O | 58.6* | -0.6 | -0.7 | 28.7 | 15.4
COC(=O)c1sc(NC(=S)NC(=O)c2cccc(C)c2)nc1C | -12.4 | -3.8 | . | 14.3 | 25.7
CCOc1cccc(C(=O)Nc2nc(-c3ccc(S(=O)(=O)N4CCOCC4)cc3)cs2)c1 | . | 24.7 | . | 35.5 | 50.3*
CNC[C@H]1OCCCC[C@@H](C)Oc2ccc(NC(=O)Nc3c(C)noc3C)cc2C(=O)N([C@@H](C)CO)C[C@@H]1C | -6.4 | . | -7.4 | . | .
CCc1cc(Cl)c(OC)c(C(=O)NC[C@@H]2CCCN2CC)c1O | 18.0 | 70.7*! | -0.6 | -27.4 | 3.8
COc1ccc(S(=O)(=O)N2c3ccccc3OCC2CC(=O)O)cc1 (stereo not drawn) | 7.5 | -2.6 | -8.5 | -11.8 | 6.0
Nc1ccc2oc(-c3ccccc3Cl)nc2c1 | 37.8 | 29.6 | -24.7 | 51.1* | -15.2
Cc1ccc(-c2cc(C(=O)N(C)Cc3cnn(C)c3C)c3cc(Br)ccc3n2)cc1 | -14.6 | -6.6 | 71.3* | 26.5 | -25.7
Cc1csc(-c2cc(C(=O)NCc3cc(C(F)(F)F)cc(C(F)(F)F)c3)n[nH]2)c1 | -1.6 | . | 17.6 | -80.0 | 52.4*
COc1cc(/C=C2\SC(N)=NC2=O)ccc1O | 32.1 | -13.4 | ? | 99.7* | 39.1
CCCNc1ccc(C(=O)OCC)cc1[N+](=O)[O-] | 2.2 | -28.6 | -47.3 | -15.5 | -29.2
Cc1nc(Nc2nc3ccccc3o2)nc2c1CCC2 | . | 56.7* | . | 91.0* | 31.6
COc1ccc(C=C(C#N)C(=O)c2ccccc2)cc1 | 5.0 | . | -34.9 | 3.7 | -7.0
Cc1coc2c1C(=O)C(=O)c1c-2ccc2c1CCCC2(C)C | -22.8 | -4.4 | -7.6 | 32.8 | 37.2
Cc1sc(NC(=O)c2ccccc2)c(C(c2ccccn2)N2CCN(CCO)CC2)c1C (stereo not drawn) | . | 1.6 | 14.5 | 65.4* | 77.7*
CCOC(=O)COc1ncn(-c2ccccc2)n1 | . | -11.6 | . | -27.1 | -32.6
COc1ccc(C(=O)Nc2nnc(-c3cccs3)s2)cc1 | . | -4.4 | ? | 55.3* | 7.3
CCOC(=O)C1CCN(c2ncnc3c2cnn3-c2ccccc2)CC1 | . | -4.1 | . | 19.8 | -20.4
O=C(O)c1ccc(CSc2nc3ccc(N4C(=O)C5C6C=CC(C6)C5C4=O)cc3s2)cc1 (stereo not drawn) | . | -10.2 | 1.9 | 51.1* | 34.4
CCCN(C)C[C@@H]1OCCCC[C@@H](C)Oc2ccc(NC(=O)Cc3ccccc3)cc2C(=O)N([C@H](C)CO)C[C@@H]1C | -1.6 | . | -12.5 | . | .
Cc1n[nH]c(C)c1CCNC(=O)C1CCC(=O)N(CCc2cccc(F)c2)C1 (stereo not drawn) | 0.8 | -0.1 | -4.1 | 58.0* | -15.8
N#CC1=C(N)SC(N)=C(C#N)C1c1cccc(Oc2ccccc2)c1 | 2.4 | -4.1 | -6.9 | 45.9 | 61.7*
SMILES | EWS-Fli inh | LMP1 NFkB inh | LGR2 inh | TWEAK-Fn14 inh | TROY signal inh
O=C(C[C@H]1C[C@@H]2c3cc(NC(=O)C4CCOCC4)ccc3O[C@@H]2[C@@H](CO)O1)NCc1cc(F)ccc1F | -0.8 | . | -0.6 | . | .
CCCNC(=O)N[C@H]1CC[C@@H](CC(=O)N2CCN(C)CC2)O[C@@H]1CO | -9.0 | . | -18.0 | . | .
Cc1cc(Sc2ncnc(N)c2[N+](=O)[O-])ncn1 | . | -9.8 | . | 51.1* | 12.9
CCC(=O)Nc1ccc(C(=O)Cn2ncc(Cl)c(Cl)c2=O)cc1 | 0.1 | -74.7 | 8.6 | 76.2* | 17.3
N#C[C@H]1[C@@H](c2ccccc2C2=CCCC2)[C@@H](CO)N1C(=O)C1CC1 | 4.1 | . | 2.9 | . | .
CCn1c(CCNC(=O)c2ccc(OC)cc2)nnc1SCc1ccc(Cl)c(Cl)c1 | . | 0.1 | 8.9 | 14.4 | 18.8
Cc1cccc(N(C(=O)CNC(=O)c2ccco2)C(C(=O)NCC2CCCO2)c2ccccc2)c1 (stereo not drawn) | 6.9 | 2.7 | 6.8 | 67.0* | 1.7
C[C@@H]1CN([C@H](C)CO)C(=O)c2cc(NS(=O)(=O)c3cccs3)ccc2O[C@@H](C)CCCCO[C@@H]1CN(C)S(=O)(=O)c1ccccc1 | 4.3 | . | -13.5 | . | .
Cc1ccc(C2=Nc3ccccc3N=C(c3ccco3)C2)c(O)c1 | . | 3.3 | -0.2 | 33.6 | 50.4*
COc1ccc(CN(C)C[C@@H]2OCCCC[C@H](C)Oc3ccc(NC(=O)Nc4cccc5ccccc45)cc3C(=O)N([C@H](C)CO)C[C@H]2C)cc1 | 3.2 | . | . | . | .
COc1ccc(-c2csc3ncnc(Cl)c23)cc1 | 16.4 | 5.1 | -0.4 | 12.7 | -2.9
Cc1cc(C)c2nc(NC(=O)c3ccc(OCC4CCCO4)cc3)sc2c1 (stereo not drawn) | -19.3 | 10.8 | -25.8 | 52.8* | -11.7
Cc1cc2ncc(-c3ncc(C(F)(F)F)cc3Cl)cn2n1 | 54.2* | 37.3 | . | 83.8* | 43.9
CC(C)COC(=O)N(C)C[C@H]1OCc2cn(nn2)CCCC(=O)N([C@@H](C)CO)C[C@H]1C | 3.2 | . | 8.3 | . | .
Cc1ccc(/C=C/C(=O)N2CCN(S(=O)(=O)c3ccc(C)c(C)c3)CC2)o1 | . | 4.9 | -1.7 | 23.3 | 3.5
C[C@@H]1CN([C@H](C)CO)C(=O)c2c(c3ccccc3n2C)-c2ccccc2CO[C@H]1CN(C)C(=O)Nc1cccc(Cl)c1Cl | 41.1 | . | 7.3 | . | .
COc1ccc(CCNC(=O)c2ccc(CS(=O)(=O)c3ccc(Cl)cc3)o2)cc1OC | . | 13.4 | 0.2 | 26.2 | 29.1
O=C(Cc1ccccn1)NCC[C@H]1CC[C@H](NC(=O)c2ccccc2F)[C@H](CO)O1 | -2.8 | . | 10.0 | . | .
C[C@@H]1CN([C@H](C)CO)S(=O)(=O)c2ccc(-c3ccc(F)cc3)cc2O[C@@H]1CN(C)C(=O)C1CCC1 | 2.7 | . | -1.1 | . | .
COCC(=O)Nc1ccc2c(c1)C(=O)N(C)C[C@H](OC)[C@@H](C)CN(C(=O)CC1CC1)[C@H](C)CO2 | 10.9 | . | 7.2 | . | .
CC(=O)Nc1nc2cc3c(cc2s1)OCO3 | -34.5 | -10.8 | -20.6 | -10.1 | -64.5
Cc1ccc(Nc2nc(N)c3ccccc3n2)cc1C | 44.2 | 17.9 | 80.6* | 68.4* | 26.5
O=C(Nc1nc(-c2ccccc2)cs1)c1ccccc1NS(=O)(=O)c1ccc(F)cc1 | . | ? | ? | 88.0* | 49.5
CCc1ccc(C2=NN(CCC(=O)NC(C)c3ccc4c(c3)OCCO4)C(=O)CC2)cc1 (stereo not drawn) | 3.2 | 0.4 | 1.3 | -6.2 | 5.9
Cc1ccc(S(=O)(=O)Nc2cccc3c2O[C@@H](CN(C)C(=O)NC2CCCCC2)[C@@H](C)CN([C@H](C)CO)C3=O)cc1 | -4.0 | . | -3.1 | . | .
